Most compounds without a hit are left out; they make up all but 15% or so of the library.
TDP1 cell CPT: DT40-hTDP1 cell growth loss with CPT. 420,000 tested, 12% active. chicken DT40 Tdp1-/-;hTDP1 cells + 20 nM CPT, ATP luminescence, 48 h. AID 686979. Potency, µM (top dose mostly 46.2 µM), inactives show at the highest dose activity change, negative = growth inhibition, actives largely listed as inhibitors; further: nearly all actives have a fitted effect of over 55% in size
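Chicken DT40 Tdp1-/- cells stably complemented with human TDP1 were seeded at 400 cells/well in medium containing 20 nM camptothecin, exposed to pin-transferred compounds, and grown at 37 °C for at least 48 hr. Viability was read as ATP luminescence.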
VP16 counter: inhibits Gal4-VP16 luciferase reporter, ROR gamma counter-screen. Drosophila S2 Gal4-VP16 UAS-luciferase, luminescence, 20 h. Potency, µM (doses to about 53.6 µM), for the others: at the highest dose activity, negative = inhibition, most hits filed as inhibitors. 310,000 tested, 3.5% active. AID 2546;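 further: Gal4-VP16 expression switched on by copper sulfate through the metallothionein promoter; nearly all actives have a fitted effect of over 50% in size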
ELG1 DNA repair: inhibitors of ELG1-dependent DNA repair in HEK293T cells. 330,000 tested, 2.3% active. Potency, µM (top dose mostly 46.1 µM), inactives show at the top dose activity change, negative = inhibition, usual class: inhibitors. HEK293T ELG1-luciferase reporter, luminescence, 16 h; DNA damage induced by 5-fluorouridine; further: nearly all actives have a fitted effect of over 55% in size
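Step one: seed 2,000 cells per well. Step two: pin-transfer compound or DMSO alongside 5-fluorouridine. Step three: incubate 16 hr, 37 °C, 5% CO2. Step four: add ONE-Glo, wait 30 min, read luminescence.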
RORgamma inh: blocks mouse ROR gamma transcriptional activity. 310,000 tested, 5.4% active. Drosophila S2 Gal4-RORgamma UAS-luciferase reporter, 20 h. Potency, µM (titrated, usually from 53.6 µM), inactives show at the top dose activity change, negative = inhibition, actives largely listed as inhibitors. P51450; further: nearly all actives have a fitted effect of over 60% in size
Target sequence (P51450 whole entry, looked up, the tested form may be a part): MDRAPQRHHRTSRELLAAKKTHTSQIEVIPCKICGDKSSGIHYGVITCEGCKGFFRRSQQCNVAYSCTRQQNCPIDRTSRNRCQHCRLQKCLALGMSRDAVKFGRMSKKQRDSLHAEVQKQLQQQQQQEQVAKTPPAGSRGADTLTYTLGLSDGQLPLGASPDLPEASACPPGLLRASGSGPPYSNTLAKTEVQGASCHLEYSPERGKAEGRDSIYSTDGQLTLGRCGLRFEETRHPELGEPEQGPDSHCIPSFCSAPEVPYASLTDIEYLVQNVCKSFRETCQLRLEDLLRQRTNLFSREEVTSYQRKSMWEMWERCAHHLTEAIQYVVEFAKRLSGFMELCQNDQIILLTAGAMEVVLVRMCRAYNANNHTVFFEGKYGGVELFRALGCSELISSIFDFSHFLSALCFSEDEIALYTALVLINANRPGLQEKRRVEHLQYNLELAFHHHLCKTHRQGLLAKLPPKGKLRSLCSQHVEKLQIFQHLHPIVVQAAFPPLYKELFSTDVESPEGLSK
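Drosophila S2 cells stably expressing Gal4-DBD/mouse RORγ fusion under metallothionein promoter plus UAS-luciferase; compound 1 h, then 700 uM CuSO4 induction for 20 h at ambient temperature; inhibition read as reduced luminescence.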
DT40 TDP1 no CPT: qHTS for Inhibitors of human tyrosyl-DNA phosphodiesterase 1 (TDP1): qHTS in cells in absence of CPT | DT40 Tdp1-/- hTDP1 cells, no CPT, ATP luminescence, 48 h | Potency, µM (top dose mostly 46.2 µM), without a hit: top-dose activity change, negative = growth inhibition, most hits filed as inhibitors | 420,000 tested, 15% active | AID 686978, 2013; further: nearly all actives have a fitted effect of over 55% in size
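Camptothecin absent (DMSO only). Human TDP1-complemented DT40 knockout cells, 400 cells/well, 37 °C for minimum 48 hr; ATP measured via CellTiter-Glo, 30 min dark incubation, luminescence.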
ALOX12 inh: blocks human arachidonate 12S-lipoxygenase; AID 1671190; 580,000 tested, 1.1% active; Potency, µM (series often up to 108 µM), for the others: at the highest dose activity change, negative = inhibition, usual class: inhibitors; purified 12hLO, xylenol orange hydroperoxide absorbance
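Purified human 12hLO (150 nM final) in 25 mM Hepes, 0.01% Triton X-100, pH 7.0 was preincubated 15 min at room temperature with compound. Then 40 uM arachidonic acid was added, 30 min. Hydroperoxide was read by Fe-XO absorbance ratio 573/405 nm.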
Active calls of the source: *; ? = inconclusive; . = no result shown; ! = a repeat was not active; [ ] = dose if it differs, or a comment. The call rests on the fitted dose curve; in most records, active means well fitted curve in the direction sought with a large enough effect; inconclusive means small, poorly fitted or top-dose-only effect, or another doubt; inactive means no such curve, though single readings can be large; an effect the other way counts as inactive or inconclusive. On the % scale 0 is the no-effect control and ±100 the full control effect; potency means the concentration at half of the fitted maximal effect.

SMILES	TDP1 cell CPT	VP16 counter	ELG1 DNA repair	RORgamma inh	DT40 TDP1 no CPT	ALOX12 inh
Cc1ccccc1-c1ccc2c(c1)C1c3c(-c4ccccc4)nnn3-c3ccccc3C(=O)N1CC2 (stereo unspecified)	21µM*	.	.	.	29µM*	?
CN(C)c1ccc(CNC(=O)Cn2c(=O)oc3cc(S(=O)(=O)N4CCCCCC4)ccc32)cc1	12µM*	.	.	.	-28%	?
CN(C)Cc1ccccc1-c1ccc2n(c1=O)C[C@H]1C[C@@H]2CN(C(=O)c2cnccn2)C1	.	.	.	.	.	-14%[176 µM]
Cn1nccc1C(=O)N1[C@H]2CC[C@@H]1c1cnc(-c3ccccc3)nc1C2	.	.	.	.	.	5%
COC(=O)C1=C(C)NC(C)=C(C(=O)OCC(C)=O)C1c1ccccc1[N+](=O)[O-] (stereo unspecified)	19µM*	.	.	.	12µM*	.
CC(C)CCCn1c(O)c(/C=C2/C=CC=N2)c(=O)[nH]c1=O	5.8µM*	2%	?	?	5.2µM*	-8%
CCOP(=S)(OCC)SCn1c(=O)oc2cc(Cl)ccc21	?	-20%	.	38%	?	.
CCC(C)n1c(O)c(C=NCCN2CCOCC2)c(=O)[nH]c1=S (stereo unspecified)	28%	1%	-6%	-11%	-6%	?
Cn1ncnc2c(=O)n(C)c(=O)nc1-2	0.21µM*	0.63µM*	6.5µM*	0.04µM*	0.29µM*	?
CC(C)CCN1CC2(C1)C(=O)Nc1ccccc12	.	.	.	.	.	2%[12.5 µM]
COCC(=O)NC[C@H]1C[C@@H]2CCN1C[C@@H]2CN1CCC(C)CC1	.	.	.	.	.	45%[176 µM]
CCn1c(C2CCCNC2)nn(C)c1=O (stereo unspecified)	.	.	.	.	.	27%
CC(=O)OC12COC1CC(O)C1(C)C(=O)C(O)C3=C(C)C(O)CC(O)(C(OC(=O)c4ccccc4)C21)C3(C)C (stereo unspecified)	1.2µM*	.	.	.	1µM*	-22%
C=CCNc1nnc(Sc2ncccc2[N+](=O)[O-])s1	5.2µM*	-4%	?	-23%	7.3µM*	?
CC12CCC3C(CC=C4CC(O)CCC43C)C1C/C(=C\c1cccc(F)c1)C2=O (stereo unspecified)	?	-28%	8%	?	15µM*	17%
Cc1ccc(S(=O)(=O)CC(=O)c2cc(C)c(OC(=O)N(C)C)c(C)c2)cc1	?	-10%	-2%	21%	?	0%
Cc1ccc(NC(=O)c2cnc3sc(N4CCOCC4)nn3c2=O)cc1N(C)C	15µM*	.	.	.	21µM*	4%
CC/C(=N\N1CCCCCC1)c1c(O)n(-c2ccccc2C)c(=O)[nH]c1=O	21µM*	?	-15%	?	15µM*	11%
CN(CCc1ccccn1)C[C@H]1CN2CC[C@H]1C[C@@H]2CNC(=O)c1ccc(C(F)(F)F)cc1	.	.	.	.	.	64%
CC(C)(C)n1cc(C(=O)c2ccccc2)cc1-c1ccccc1	26µM*	10%	-5%	6%	?	?
COC(=O)c1ccc(NC(=O)COC(=O)c2cn(C)c3ccccc23)cc1	.	.	.	.	.	-17%
Cc1[nH]c2ccccc2c1CCN	-29%	.	.	.	?	-6%
COc1ccc(-n2nnnc2C(c2cccc3ccccc23)N2CCC3(CC2)C(=O)NCN3c2ccccc2)cc1 (stereo unspecified)	-93%	.	.	.	9.2µM*	-35%
Cc1nc(-c2ccccc2Br)cc([C@H]2CN3CC[C@H]2C[C@@H]3CNC(=O)c2ccccc2)n1	.	.	.	.	.	8%
CCN1CCN(C(=O)Cc2c[nH]c3ccccc23)CC1	.	.	.	.	.	-8%
SMILES	TDP1 cell CPT	VP16 counter	ELG1 DNA repair	RORgamma inh	DT40 TDP1 no CPT	ALOX12 inh
COC(=O)C1=C(c2ccccc2OCc2ccccc2)C[C@@H]2CC[C@H]1N2C(=O)NC1CCN(Cc2ccccc2)CC1	?	.	?	.	23µM*	?
Cc1ccc(S(=O)(=O)NC[C@H]2C[C@@H]3CCN2C[C@@H]3CN(C)CCc2ccccn2)cc1	.	.	.	.	.	28%
CCCSc1ncc(Cl)c(C(=O)N(Cc2ccccc2)c2ccc(OC)cc2)n1	7.3µM*	.	.	.	4.6µM*	-22%
COc1ccc(CN2CCN(Cc3ccccc3OC)CC2)cc1	-19%	11%	-2%	25%	?	?
CCCSc1ncc(CN2CCC3(CCNCC3)C2)cn1	.	.	.	.	.	11%
CCCC1=Nc2cc(C(=O)NCCc3ccc(OC)cc3OC)ccc2Sc2ccccc21	18µM*	.	.	.	?	-2%
Cc1ccc(NC(=O)CN2C(=O)CN=C(c3ccccc3)c3ccccc32)cc1Cl	23µM*	.	.	.	?	?
C=CCc1cc(OC)c2c(c1)OCO2	-2%	-1%	16%	3%	0%	-15%

High-throughput results as filed in PubChem BioAssay.
